Most compounds without a hit are left out; they make up all but 4.5% or so of the library.
hgDAF-12 ag – H. glycines DAF-12 receptor agonists, primary screen, cell-based, luminescence, HEK293, GAL4 fusion, UAS-luciferase | Nuclear hormone receptor DAF-12 (Heterodera glycines), GAL4 fusion | HEK293 GAL4-hgDAF12 UAS-luciferase reporter, agonist luminescence; normalized to butyrate control | activation, % at 6.8 µM | actives 1.8% (n = 370,000);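 active = activation above a cutoff set at the mean of all screened compounds plus 3 SD, cut at about 10% in these data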
hcDAF-12 act – H. contortus DAF-12 nuclear receptor activators, primary screen, cell-based, luminescence, HEK293, lit1-tk-luc reporter; actives 1.4% (n = 370,000); HEK293 hcDAF-12 lit1-tk-luc reporter; 0% DMSO, 100% Δ7-dafachronic acid; activation, % at 6.8 µM;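 active = activation above the mean of all tested compounds plus 3 SD, cut at about 5.5% in these data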
ssDAF-12 act – S. stercoralis DAF-12 nuclear receptor activators, primary screen, cell-based, luminescence, HEK293, GRIP1 co-expression, lit1-tk-luc. HEK293 ssDAF-12/GRIP1 lit1-tk-luc reporter; % of 3 µM dafachronic acid response. activation, % at 6.8 µM. actives 1% (n = 370,000). AID 652126, 2013;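 active = activation above the mean over all tested compounds plus 3 SD, cut at about 0.9% in these data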
GAA850 FXN act – FXN promoter activators, primary screen, cell-based, luciferase luminescence, HEK293 lucGAA850; activation, % at 6 µM; actives 0.56% (n = 360,000); HEK293 lucGAA850 FXN promoter luciferase reporter, 24 h; percent of 10 µM SAHA response; AID 540364, 2011;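 active = activation above the average of all compounds screened plus 3 SD, cutoff fixed separately per campaign, cut at about 7.5% in these data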
DAX1 inh-1 – DAX1 (NR0B1) inhibitors, primary screen, cell-based, HEK293, Gal4-DAX1, luciferase luminescence; Nuclear receptor subfamily 0 group B member 1 (Homo sapiens), P51843; HEK293 Gal4-DAX1 luciferase reporter; inhibition, % at 6.75 µM; actives 0.99% (n = 340,000); AID 504766, 2011;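 active = inhibition above the mean over all tested compounds plus 3 SD, cut at about 4.2% in these data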;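 also: inhibition shows as a rise in luminescence from relieved DAX1 repression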
Target sequence (P51843 207-470 limits assumed): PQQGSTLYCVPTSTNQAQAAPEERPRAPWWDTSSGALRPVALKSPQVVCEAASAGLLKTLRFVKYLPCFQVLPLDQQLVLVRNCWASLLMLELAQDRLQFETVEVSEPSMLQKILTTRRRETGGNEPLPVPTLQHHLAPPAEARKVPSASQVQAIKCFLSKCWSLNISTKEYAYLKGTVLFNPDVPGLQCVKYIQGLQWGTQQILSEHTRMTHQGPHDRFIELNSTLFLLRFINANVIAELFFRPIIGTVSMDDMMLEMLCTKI
DAX1 inh-2 – DAX1 (NR0B1) inhibitors on StAR promoter, primary screen, cell-based, luminescence, SF-1 (NR5A1), full-length DAX-1 | HEK293T StAR-luciferase reporter, SF-1/DAX-1 repression relief | inhibition, % at 6.8 µM | actives 1.1% (n = 370,000) | AID 652010, 2013;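 active = inhibition above the mean over all tested compounds plus 3 SD, cut at about 3.6% in these data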;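 also: higher inhibition means more luminescence from relief of DAX-1 repression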
Numbers stand for hits; n = inactive; x = no result shown; ! = a repeat was not active.

SMILES	hgDAF-12 ag	hcDAF-12 act	ssDAF-12 act	GAA850 FXN act	DAX1 inh-1	DAX1 inh-2
O=C(O)CSc1nc2c(c(C(F)(F)F)n1)CCCC2	n	n	n	n	5.1!	n
O=C(CNC(=O)c1ccc(F)cc1)c1ccc(Cl)cc1	11	n	n	n	n	n
CCc1cc2c(nc1CC)CCCN2Cc1ccccc1C(F)(F)F	n	n	n	x	x	n
CC1=CCC2C(=O)N(CCc3c[nH]c4ccccc34)C(=O)C2C1 (stereo unspecified)	n	n	n	n	n	n
CCN(CC)C(=O)c1cc2c(=O)n3ccccc3nc2s1	n	6.5	n	n	n	n
NC(=O)C1CCN(c2nc(-c3ccc4ccccc4c3)cs2)CC1	n	n	n	n	n	n
CCOC(=O)C1CCN(C(=O)/C=C/c2ccccc2)CC1	12	n	n	n	n	n
COC(=O)c1sc2ncccc2c1OCc1cccc(Cl)c1	n	n	n	n	4.2	n
Cc1ccc(NC(=O)C2CCN(c3nnc(-n4cccc4)s3)CC2)cc1C	n	n	n	x	x	n
O=C(NCCN1CCC(n2c(=O)[nH]c3cc(Cl)ccc32)CC1)c1ccc(F)cc1	n	n	n	x	x	n
CN1CCN(C(=O)CSc2ccc(Cl)cc2)CC1	n	n	n	n	4.6	n
NC(=O)C1CCN(c2nc(-c3ccc(Oc4ccccc4)cc3)cs2)CC1	n	n	n	x	x	x
Cc1ccc2c(Cl)c(C(=O)Nc3cc(C)on3)sc2c1	n	n	n	n	5.2	n
COc1c(C(C)(C)C)cc(S(=O)(=O)N2c3ccccc3C[C@H]2C)cc1C(C)(C)C	n	n	n	x	x	x
COCc1cn(-c2ccc3c(c2)[C@]2(CC(=O)N(C)C2c2ccccc2)C(=O)N3CC(C)C)nn1 (stereo partly specified)	n	n	n	x	x	n
CCCCN1C(=O)N2Cc3ccc(C)cc3C2CS1(=O)=O (stereo unspecified)	n	n	n	x	x	n
Cc1ccc(-c2cc3ccccc3nc2N2CCCC2)cc1	n	n	n	n	n	n
O=C(Nc1ccc(OCc2ccccc2)cc1)c1cccs1	n	n	n	n	5.1	n
c1ccc(-c2c[nH]c3cccc(-c4cc5ccccc5o4)c23)cc1	n	n	n	x	x	n
COc1ccc(C2C(C(=O)NCC3CCCO3)CCC(=O)N2c2ccc3c(c2)OCO3)cc1 (stereo unspecified)	n	n	n	n	4.4	n
CCOc1ccc(NC(=O)CN2C(=O)C3CCCN3C2=O)cc1 (stereo unspecified)	n	n	n	n	4.7	n
COC(=O)[C@]12C[C@H](CC(=O)NCCCCc3ccccc3)C(=O)N(Cc3cccc4ccccc34)C1=C[C@H](C1CCCC1)O[C@@H]2C	n	n	n	x	x	n
CNC(C)C#Cc1ccc2oc3cccc(OC)c3c(=O)c2c1 (stereo unspecified)	n	n	n	7.8	n	n
O=c1[nH]ncn1-c1ccc(Br)cc1	n	n	n	n	5.2	n
Cc1ccccc1-c1nnc(-c2ccccc2C)o1	11	n	n	n	n	n
SMILES	hgDAF-12 ag	hcDAF-12 act	ssDAF-12 act	GAA850 FXN act	DAX1 inh-1	DAX1 inh-2
COc1ccc(S(=O)(=O)NCc2ccco2)cc1C(=O)N1CCOCC1	n	n	n	n	n	n
CC(=O)Nc1ccccc1C(=O)C(=O)Nc1ccc(C)c(C)c1	11	n	n	n	n	n
CNc1c(C(=O)O)ccc2c1C(=O)c1ccccc1C2=O	n	n	n	n	n	n
COc1ccccc1/C=C/C1(C(=O)NC2CCCC2)CC(=O)N1c1ccccc1 (stereo unspecified)	n	n	n	n	4.9	n
Cc1cccc(C)c1NC(=O)c1cnccn1	n	n	1.0	n	n	n
Cc1nc(C(=O)NCC(=O)c2ccc(Cl)cc2)c(C(F)(F)F)o1	n	n	1.6	n	n	n
Cc1cc(O)ccc1N=Cc1c(C(F)(F)F)[nH][nH]c1=O	n	n	n	n	4.4	n
Cc1cccc(Nc2nc(-c3ccccn3)cs2)n1	13	6.0	1.1	n	n	n
COc1cc(OC)cc(C(=O)NC(=S)Nc2nc(-c3cc4ccccc4o3)cs2)c1	n	n	n	n	n	n
Cc1sc2nc(SCC(=O)c3ccc(O)c(O)c3)n(C)c(=O)c2c1C	n	n	n	x	x	n
CCCc1ccc(-c2ccc(-c3noc(-c4ccncc4)n3)cc2)nc1	n	n	n	n	n	n
CCn1nc(C)c(Br)c1-c1nc(-c2ccc(C)cc2)no1	n	n	1.0	n	x	n
COc1cc2ccc(=O)oc2cc1O	n	n	n	n	5.1	n
O=C(Nc1ccc(F)cc1)OCc1cn(Cc2ccc(F)cc2F)nn1	n	n	n	x	x	n
Cc1ccccc1-c1nnc(-c2cccc3ccccc23)o1	n	n	n	n	n	n
COc1ccc2c3n([n+]([O-])c2c1)CCN=C3c1ccc(C)cc1	n	5.6	1.1	n	n	n
Cc1ccc(Cn2cc(COC(=O)Nc3ccc(F)cc3)nn2)cc1	n	n	n	x	x	n
Cc1cccc(Cn2nc(C)c(NC(=O)c3ccc(F)cc3)c2C)c1	n	n	n	n	n	n
CS(=O)(=O)N1CCC[C@]2(CC[C@H](CCC#N)O2)C1	n	n	n	x	x	n
COc1ccc(-c2cc(-c3nnc(SCC(=O)NC4CCCCC4)n3N)[nH]n2)cc1	n	n	n	x	x	n
N#CC1C(C#N)N2CCCN2C1c1ccc(Cl)cc1 (stereo unspecified)	n	5.8	n	n	n	n
O=C1NCCN/C1=C\C(=O)c1ccc(Br)cc1	11	n	n	n	x	n
COc1ccc(C(=O)COC(=O)c2ccc(OC)c(OC)c2)cc1OC	n	n	n	n	n	n
CCOc1ccc(/C=N/NC(=O)c2nnn(-c3nonc3N)c2-c2ccc(OCC)cc2)cc1	n	n	n	n	n	n
Cn1c(C(=O)N[C@@H](C(=O)O)c2ccccc2)cc2cc(Cl)ccc21	n	5.9	n	n	n	n
Cc1cccc(N=c2oc3cc(O)ccc3cc2C(N)=O)c1	12	n	n	n	n	n
O=C(Nc1ccon1)c1ccc(Br)s1	n	n	n	n	n	n
C=CC(C)N1C(=O)S/C(=C\c2ccc(N3CCOCC3)cc2C)C1=O (stereo unspecified)	n	n	n	n	n	n

Screening data (PubChem)
